Experimental data: PubChem BioAssay (NCI)
The panel holds about 83,000 compounds, 20% with a hit somewhere; the sample as a whole holds those more often.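 Single-dose data. Exposure time 48 hours. Values below 10 considered active.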 Unmarked numbers belong to inactive results. Active and inactive are the calls of the source.

Tests used:
Experiment in all cases: NCI-60 one-dose screen, 48 h (100 = growth as untreated, 0 = no growth, -100 = all killed)
[1] = tested on: SK-MEL-2 melanoma; settings: 10 µM unless noted
[2] = tested on: EKVX NSCLC; settings: 10 µM unless noted
[3] = tested on: SN12C renal; settings: 10 µM unless noted
[4] = tested on: UO-31 renal; settings: 10 µM unless noted
[5] = tested on: TK-10 renal; settings: 10 µM unless noted
[6] = tested on: ACHN renal; settings: 10 µM unless noted
[7] = tested on: CAKI-1 renal; settings: 10 µM
[8] = tested on: A498 renal; settings: 10 µM unless noted
[9] = tested on: CCRF-CEM leukemia; settings: 10 µM unless noted
[10] = tested on: MOLT-4 leukemia; settings: 10 µM unless noted

Row | SMILES | growth [1] | growth [2] | growth [3] | growth [4] | growth [5] | growth [6] | growth [7] | growth [8] | growth [9] | growth [10]
1 | O=C(CCCCCCN1CC(=O)N2[C@@H](c3cccc(Br)c3)c3[nH]c4ccccc4c3C[C@H]2C1=O)NO | 33.5% | 54.8% | 44.7% | 46.2% | 28.1% | 73.4% | 23.1% | 49.4% | 14.9% | 12.4%
2 | CCCCOc1ccc(S(=O)(=O)N2CCN(c3nccc(N4CCOCC4)n3)CC2)cc1 | 33.5% | 46.3% | 28.7% | 24.8% | 44.3% | 15.1% | 13.8% | -1.44% (active) | 49.8% | 24.2%
3 | O=C(NCCCNc1cc(-c2cn(-c3ccccc3)nc2-c2cccc(O)c2)ccn1)Nc1cccc(C(F)(F)F)c1 | 58.1% | 45.7% | 56.5% | 23.8% | 88.3% | 47.6% | 36.9% | 18.3% | 29.2% | 11.6%
4 | O=C1c2c(c3c4cc(O)ccc4oc3c3[nH]c4ccccc4c23)C(=O)N1O | -71.6% (active) | 66.6% | 17.1% | -40.1% (active) | 31.1% | -5.43% (active) | -16.5% (active) | -9.95% (active) | 1.62% (active) | 4.76% (active)
5 | Cc1ccc(C2CC(c3ccc(Nc4nc(NCCO)nc(Nc5ccc(Cl)cc5)n4)cc3)=Nc3c(N)nc(N)nc3N2)cc1 (stereo not given) | 99% | 33.1% | -65.8% (active) | -91.6% (active) | -84.5% (active) | -36.6% (active) | -9.94% (active) | 77.9% | -23.2% (active) | -29.3% (active)
6 | O=C(c1ccc(O)cc1)[C@@H]1[C@@H]2CCCN2[C@@]2(C(=O)N(C(=O)c3ccc(F)cc3)c3ccccc32)[C@H]1c1ccc(F)cc1 | 110% | 83.4% | 87.3% | 60.4% | 143% | 90% | 70.1% | 82.5% | 67.2% | 68%
7 | O=S(=O)(Nc1cc(Cl)c(F)c(Cl)c1)c1ccc(-c2cnc(C3CC3)o2)cc1 | 51.9% | 47.6% | 48.7% | 56.8% | 72.5% | 49.4% | 12% | 15.5% | 20.7% | 38%
8 | C#Cc1ccc(NC(=O)c2ccc(/C=C/C(=O)c3nccn3C)cc2)c(F)c1 | 103% | 36% | 16.3% | 41.8% | 89.4% | 37.7% | 37.3% | 78.7% | 7.54% (active) | 16.2%
9 | COc1ccc(-c2nn(-c3ccccc3)cc2/C=C/C(=O)c2ccc(NC(=O)CCCCCCC(=O)NO)cc2)cc1 | 109% | 97.2% | 92.7% | 93.7% | 107% | 111% | 81.9% | 68.4% | 92.5% | 70.3%
10 | COc1cc(/C=N/n2cnc3oc(-c4ccccc4)cc3c2=N)cc(CN2CCOCC2)c1O | 104% | 89.9% | 72.4% | 74% | 102% | 28% | 43.7% | 53.8% | 26.2% | 52.9%
11 | O=C(NCCCCCCNC(=O)c1c2c(nc3ccccc13)-c1cccnc1SC2)c1c2c(nc3ccccc13)-c1cccnc1SC2 | 5.25% (active) | 49.1% | 73.8% | 38.8% | 145% | 65.8% | 61.5% | 76.5% | 93.6% | 88.1%
12 | COc1ccc(Cn2cc3c(c2-c2ccccc2)CCCc2cnoc2-3)cc1[N+](=O)[O-] | 60.4% | 78.9% | 82.2% | 55.5% | 109% | 87.1% | 50.5% | 66.8% | 52.6% | 47%
13 | CN(c1ccc(Cl)cc1)S(=O)(=O)c1ccc(-c2cnc(C3CC3)o2)cc1 | 63.7% | 47% | 29.8% | 47.3% | 75.8% | 33.6% | 5.6% (active) | 12.8% | 17.1% | 16.8%
14 | COc1ccc(OC)c([C@H]2c3[nH]c4ccccc4c3C[C@H]3C(=O)N(CCCCCCC(=O)NO)CC(=O)N23)c1 | 86.6% | 93.1% | 84.9% | 78.5% | 101% | 94.2% | 78.4% | 102% | 46.1% | 63.2%
15 | Cc1cc(O)c2c(c1)C(=O)C(c1c(C)cc3c(c1O)C(=O)C=CC3=O)=CC2=O | 123% | 100% | 74.7% | -14.9% (active) | 14.2% | -8.41% (active) | 13.8% | 122% | 19.3% | 41.4%
16 | Cn1ccnc1C(=O)/C=C/c1ccc(C(=O)Nc2ccc(NC(=O)CCNC(=O)c3csc(Br)n3)cc2)cc1 | 109% | 69.9% | 40.2% | 46.6% | 89.7% | 61.8% | 29.3% | 100% | 12.9% | 70.3%
17 | CCN(CC)CCCC(C)NCC(=O)NC(c1ccc2c(c1)OCO2)c1cc(Cl)c2cccnc2c1O (stereo not given) | 81.4% | 26% | 38.1% | 3.38% (active) | 45.6% | 25.2% | 1.43% (active) | 81.1% | 16.5% | 20.4%
18 | C#C[C@]1(O)CC[C@H]2[C@@H]3CC=C4c5sc(Nc6cccc(Cl)n6)nc5CC[C@]4(C)[C@H]3CC[C@@]21C | -24.9% (active) | 1.89% (active) | 40% | -37.8% (active) | 33.2% | 16.4% | -40.6% (active) | -62.6% (active) | 5.11% (active) | -15.9% (active)
19 | O=C1C[C@@H](c2ccccc2)Oc2c(Cc3ccccc3O)c(O)c(Cc3cc(Cc4cc(Cc5ccccc5O)ccc4O)ccc3O)c(O)c21 | 110% | 93.2% | 100% | 66.6% | 147% | 94.4% | 75.5% | 98.3% | 91.5% | 76.3%
20 | C#C[C@]1(O)CC[C@H]2[C@@H]3CC=C4c5sc(Nc6ccc(OC)nc6)nc5CC[C@]4(C)[C@H]3CC[C@@]21C | 68% | 48.7% | 70.5% | 32.6% | 124% | 33.4% | 23.8% | 25.9% | 8.55% (active) | 3.4% (active)
21 | O=C(CSc1ccc(-c2nc3ccccc3[nH]2)cn1)N1CCN(c2ccccc2F)CC1 | 88.4% | 53.6% | 90.4% | 70.9% | 86.5% | 93.2% | 49.1% | 77% | 28.2% | 14.6%
22 | C#C[C@]1(O)CC[C@H]2[C@@H]3CC=C4c5sc(Nc6cc(Cl)ccn6)nc5CC[C@]4(C)[C@H]3CC[C@@]21C | -4.31% (active) | -1.83% (active) | 53.6% | -51.3% (active) | 35.4% | 32.5% | -19.9% (active) | -42.4% (active) | 9.26% (active) | 4.35% (active)
23 | O=S(=O)(Nc1ccc(I)c(Cl)c1)c1ccc(-c2cnc(C3CC3)o2)cc1 | 43.7% | 42.5% | 42.9% | 51.7% | 53.3% | 41.5% | 6.99% (active) | 2.08% (active) | 14.1% | 29.2%
24 | O=C1c2cc(Br)ccc2-n2c1nc1cc(Br)ccc1c2=O | 73.4% | 59.5% | 76.6% | 62.6% | 149% | 79% | 78.7% | 125% | 71.9% | 67.7%
25 | O=C(CN1C(=O)CSC1=O)Nc1ccc(C(=O)/C=C/c2cc3ccccc3nc2Cl)cc1 | 88.5% | 72.1% | 83.8% | 59.5% | 92.1% | 83.5% | 63% | 94.3% | 45.5% | 36.4%
